PubChem BioAssay AID651955 (The Scripps Research Institute Molecular Screening Center, 2012)
The whole screen tested about 2,400 compounds, of which about 40 (2%) were called active. Cut-off read from the data, not from the text of the source: active = activation above about 37%; inactive = the rest. These entries were drawn from the full list.

target: Trace amine-associated receptor 1 (Homo sapiens) (UniProt Q96RJ0); test: TAAR1 activation by candidate antagonists – cell-based, fluorescence, counter-screen for TAAR1 antagonist project (AID 651955); details: hTAAR1 cell line, agonist mode, at 3 µM, active compounds read high;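 note: CHO cells stably expressing TAAR1 with calcium dye readout; 0% = DMSO vehicle and 100% = full agonist response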
Sequence (Q96RJ0 whole entry, looked up): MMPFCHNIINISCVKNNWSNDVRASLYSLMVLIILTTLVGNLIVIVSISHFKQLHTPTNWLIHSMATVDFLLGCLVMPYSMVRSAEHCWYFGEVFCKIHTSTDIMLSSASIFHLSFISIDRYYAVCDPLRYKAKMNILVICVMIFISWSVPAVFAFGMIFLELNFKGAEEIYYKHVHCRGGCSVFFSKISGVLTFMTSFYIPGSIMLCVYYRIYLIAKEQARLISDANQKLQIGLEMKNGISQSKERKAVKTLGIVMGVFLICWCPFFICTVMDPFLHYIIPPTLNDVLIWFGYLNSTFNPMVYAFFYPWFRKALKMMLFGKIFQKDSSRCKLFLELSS

Row | Structure (SMILES) | activation
1 | O=C(NCC1CCCO1)c1cc2c([nH]c3ccccc32)c(-c2ccc(F)cc2)n1 (stereo not given) | 3.66% (inactive)
2 | COc1cc2ccccc2cc1C(=O)Nc1ccc(NC(=O)c2cccs2)cc1 | 7.6% (inactive)
3 | CC(=O)OCCN(CCCn1c(-c2ccncc2)nc2ccccc21)c1nc(-c2ccc(C)cc2)cs1 | 2.91% (inactive)
4 | CC(=O)N1CCN(C(=O)c2cc(-c3ccc(Cl)s3)nc3ccccc23)CC1 | 13% (inactive)
5 | CCc1ccc2c(c1)NC(=O)C2(C)Cc1ccc(OC(F)(F)F)cc1 (stereo not given) | 25.6% (inactive)
6 | Cn1c(C(=O)NCCc2ccsc2)cc2c(=O)n(C)c3ccccc3c21 | 4.37% (inactive)
7 | CSc1nc(-c2ccccc2)nc(C(Cl)Cl)n1 | 2.73% (inactive)
8 | CC(=O)c1ccccc1OCc1ccc(C(=O)c2ccccc2)cc1 | 6.46% (inactive)
9 | COc1ccc(CCNC2=C(Cl)C(=O)N(Cc3ccccc3)C2=O)cc1OC | 7.18% (inactive)
10 | COc1ccc(CC(=O)Nc2c(C(N)=O)oc3ccccc23)cc1 | 6.71% (inactive)
11 | Cc1nn(-c2ccccc2)c(C)c1NC(=O)COC(=O)c1cc(Cl)ccc1O | 10.5% (inactive)
12 | COc1ccc(C(=O)Oc2ccc(-c3nnco3)cc2)cc1S(=O)(=O)N1CCOCC1 | 11% (inactive)
13 | CSC(=S)N/N=C/c1c[nH]c2ccccc12 | 12% (inactive)
14 | OC(c1ccccc1)(c1ccccc1)C1CCN(CCCOc2ccc(-c3ccsc3)cc2)CC1 | 33.1% (inactive)
15 | CCOC(=O)C1C(c2ccc(OC)c(OC)c2)c2c([nH][nH]c2=O)CC1(C)O (stereo not given) | 3.71% (inactive)
16 | COc1ccc(CCNC(=O)C(=O)NCC2OCCN2S(=O)(=O)c2ccc(OC)c(C)c2)cc1 (stereo not given) | 5.42% (inactive)
17 | COC(=O)c1sccc1NC(=O)c1cc(OC)c(OC)c(OC)c1 | 6.39% (inactive)
18 | COc1ccc(NC(=O)C2CCCN(S(=O)(=O)c3cccc4cccnc34)C2)cc1OC (stereo not given) | 5.06% (inactive)
19 | COc1cc(SC#N)ccc1N=Cc1c(C)[nH]n(-c2ccc(C)cc2)c1=O | 1.06% (inactive)
20 | COc1cc(/C=C2/C(=O)ON=C2C)ccc1OCc1ccccc1F | 18.6% (inactive)

Row | Structure (SMILES) | activation
21 | CC(=O)Nc1ccc(NC(=O)COC(=O)C2CCC(C(C)(C)C)CC2)cc1 (stereo not given) | 23.7% (inactive)
22 | O=C(COC(=O)c1c2c(nc3ccccc13)CCCC2)c1ccc(Br)s1 | 0.2% (inactive)
23 | Cc1ccc(NC(=O)c2ccc(CSc3ncnc4nc[nH]c34)cc2)c(C)c1 | 3.79% (inactive)
24 | Cc1ccccc1OCC(=O)Nc1ccc(N2CCN(C(=O)C(C)C)CC2)c(Cl)c1 | 10.6% (inactive)
25 | O=C(COC(=O)CCCSc1nc2ccccc2[nH]1)Nc1ccc(Oc2ccccc2)cc1 | 9.65% (inactive)
26 | CNC(=O)c1ccsc1NC(=O)c1ccc(S(=O)(=O)N2CCc3ccccc32)cc1 | 6.5% (inactive)
27 | Cc1ccccc1NC(=O)Cc1nc(COC(=O)C(C)(C)Oc2ccc(Cl)cc2)cs1 | 10.5% (inactive)
28 | CCNS(=O)(=O)c1ccc(CCC(=O)N2CCN(c3cc(Cl)ccc3C)CC2)cc1 | 17.4% (inactive)
29 | COc1ccc(/C=C/C(=O)Nc2ccc(C34CC5CC(CC(O)(C5)C3)C4)cc2)cc1OC | 11.1% (inactive)
30 | CC(C)Oc1cc(F)ccc1-c1cc(C(=O)Nc2ccc(F)cc2)[nH]n1 | 2.53% (inactive)
31 | CCOC(=O)C1=C(NC(=S)NC(=O)c2ccccc2)c2ccccc2CC1(C)C | 31.1% (inactive)
32 | COC(=O)[C@@]1(Sc2ccc(C)cc2)CC(=O)N(c2cccc(SC)c2)[C@@H]1c1ccccc1 | 9.64% (inactive)
33 | Cc1cc(Br)ccc1NC(=O)c1cnc(N2CCN(c3ccccn3)CC2)c2ccccc12 | 5.88% (inactive)
34 | C=CCC[C@H](Cc1ccc(F)cc1)C(=O)OC[C@H](C)NC(=O)[C@H](CC=C)CC(=O)N(CCO)Cc1ccccc1 | 6.83% (inactive)
35 | COc1ccc(-c2nn(-c3ccccc3)cc2C(=O)Nc2nccs2)cc1OC | 7.13% (inactive)
36 | COc1ccc(-c2cc(C(=O)N(C)Cc3ccc(OC)c(OC)c3OC)c3ccccc3n2)cc1OC | 8.62% (inactive)
37 | O=C(OCC(=O)N(CCc1ccccc1)Cc1ccccc1)c1ccccc1[N+](=O)[O-] | 7.56% (inactive)
38 | O=C(NCCN1C(=O)S/C(=C\c2cccnc2)C1=O)c1ccc(S(=O)(=O)N2CCCC2)cc1 | 6.63% (inactive)
39 | O=c1[nH]c(CSc2ncc(-c3ccc(F)cc3)n2Cc2ccco2)nc2ccccc12 | 17.5% (inactive)
40 | O=C(Nc1ccccc1-c1nnn(CC(=O)N2CCN(c3ccccc3)CC2)n1)c1cccs1 | 6.9% (inactive)
